The results in this text go back to PubChem BioAssay (NCI).

Compounds without any hit were thinned out: in the full panel of roughly 83,000, 20% have a hit.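 How to read the values: 0–100, growth inhibition (40 = 60% inhibited); 0, no net growth; -100 to 0, cell death (-40 = 40% of starting cells died; -100 = all dead).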 A number with no mark means an inactive call. Calls of active or inactive are those of the source. How the source made its calls: active means growth percent below 10; inactive means the rest.

The first experiment has as its system NCI-H322M lung. The experiment in a line: NCI-60 one-dose screen, 48 h (100 = growth as untreated, 0 = no growth, -100 = all killed). Conditions: 10 µM unless noted.
Take `c1ccc2[nH]c(-c3ccc(Nc4nc(N5CCCC5)nc5[nH]ncc45)cc3)nc2c1`: the growth was 6.53% (active).
Same read-out and setting: the result for `COc1cc2c(cc1-c1c(C)noc1C)ncc1nc(C3CCOCC3)n([C@H](C)COC(F)F)c12` reads 41.2%; that for `c1csc(C2=NN3C(C2)c2ccccc2OC3c2ccncc2)c1` (stereo unspecified), 93.1%.
For the molecule `O=C(/C=C/C=C/c1ccc2c(c1)OCO2)N/N=C\c1ccc(O)cc1O`, the growth was 17.8%.
The same measure, in the same setting: to `Fc1ccc2[nH]cc(SSc3c[nH]c4ccc(F)cc34)c2c1` belongs 89.7%; to `Cc1cc(C)nc(SC2=C(Nc3cc(Cl)ccc3O)C(=O)N(Cc3ccccc3)C2=O)n1`, -32% [30 µM] (active); to `CC(C)(C)N1CCC1CN` (stereo unspecified), 118%.
Still for that read-out and setting: the result for `COc1cc(-c2nc3ccccc3[nH]2)ccc1OCC(=O)N=Nc1c(O)[nH]c2ccc(Cl)cc12` reads -7.85% (active).
For the molecule `CSc1nc(-c2cccc(NC(=O)CCl)c2)c(C#N)c(=O)n1C`, the growth was 107%.
Regarding `Cc1nc2ccccc2n1C(=O)C[C@@H]1NC(=S)NC1=O`, the growth is 96%.
Still for that read-out and setting: to `COc1ccc(/C=N/C2=C(C#N)C(c3ccc(N(C)C)cc3)c3ccc4ccccc4c3O2)cc1` (stereo unspecified) belongs 89.1%; to `COc1cccc(NC(=O)c2sc3nc(C)c(C(C)=O)cc3c2N)c1`, 45.5%; to `O=C1CC[C@H](c2ccc(O)c3c2C(=O)[C@@H]2O[C@@H]2C3=O)c2cccc(O)c21`, 98%.
Turning to `C=C(C)C1CC(O)C2(C)CCCC3C2C1CC(C)C3(C)CC/C(C)=C/C(O)C1CCC(=O)c2c(OC)cc(OC)cc21` (stereo unspecified), the growth was 78.9%.
As for `Clc1ccc2c(NCCCNc3nc(-n4ccnc4)nc4ccccc34)ccnc2c1`, the growth is 94.7%.
In the case of `c1ccc(CCNc2ncnc3[nH]ncc23)cc1`, the growth was 112%.
The same measure, in the same setting: the result for `CC[C@]1(O)C[C@@H]2CN(CCc3c([nH]c4ccccc34)[C@@](C(=O)OC)(c3cc4c(cc3OC)N(C)[C@H]3[C@@](O)(C(N)=O)[C@H](O)[C@]5(CC)[C@@H]6C[C@@H]6CN6CC[C@]43[C@@H]65)C2)C1` reads 55.4%; that for `Cc1ccc(-c2onc3c(=O)[nH]nc(-c4ccccc4)c23)cc1`, 56.9%; that for `Cc1cc(N2CCCCC2)nc(NC2CCCC(Nc3ccnc4cc(Cl)ccc34)C2)n1` (stereo unspecified), -48.7% (active).
On the same count and under the same terms, the result for `COc1cc2nc(N3CCCC3)nc(NCCc3ccccc3)c2cc1OC` reads 75.2%.
`O=C(COc1ccc(/C=C2\CSc3ccccc3C2=O)cc1)Nc1nccs1`: the growth is 87.9%.
Turning to `Oc1cccc(-c2nc(N3CCOCC3)c3c4c(sc3n2)CCCC4)c1`, the growth is 56%.
Consider `COc1ccc(/C=C2\Oc3cc(OCCCCN4CCCC4)ccc3C2=O)cc1`, for which the growth is 98.6%.
Same read-out and setting: to `Brc1ccc(-c2csc(Nc3ccccn3)n2)cc1` belongs 95.2%.
Same read-out and setting: the result for `Cc1ccc2c(C(C[N+](=O)[O-])c3ccccc3)c(-c3ccccc3)[nH]c2c1` (stereo unspecified) reads 41.7% [9.5 µM]; that for `Nc1ccc(-c2cc3c(Nc4ccc(Oc5cccc(C(F)(F)F)c5)c(Cl)c4)ncnc3s2)cc1`, 61.9%.
Regarding `COc1ccc(C(=S)N2CCN(c3cccc(Cl)c3)CC2)cc1`, the growth was 98.3%.
Same read-out and setting: the result for `O=C(CCCCC(=O)N/N=C\c1ccccc1O)N/N=C\c1ccccc1O` reads 27.5%; that for `CN1C(=O)C2(SCC(C(=O)NCc3ccccc3)N2C(=O)C2CCCCC2)c2ccccc21` (stereo unspecified), 77.1%.
Still for that read-out and setting: to `O=C(C(=O)c1ccc2c(c1)OCO2)c1ccc2c(c1)OCO2` belongs 122%.
For `C=C1C(=O)O[C@H]2[C@H]1CC/C(COC(=O)NCc1ccc(OC)c(OC)c1)=C\CC[C@@]1(C)O[C@@H]21`, the growth was 97.6%.
Same read-out and setting: to `CCNc1ncnc2c1cnn2C1CCCO1` (stereo unspecified) belongs 109%; to `COc1ccc2c(c1)c(-c1nonc1-c1cn(C)c3ccccc13)cn2C`, 42.2%.
On to `Nc1ccc(S(=O)(=O)O)c2ccc(N=Nc3ccc(N=Nc4ccc(S(=O)(=O)O)cc4)c4ccccc34)c(O)c12`, for which the growth was 94.7%.
`CCOc1ccc(C(C)=O)cc1NC(=O)c1cccc(-c2nnn(CC)n2)c1`: the growth was 49.1%.
On to `O=C1CSC(=S)N1CCc1ccc(O)cc1`, for which the growth was 98.1%.
As for `COC(=O)c1ccc2oc(NC(=O)c3ccc(Nc4ccc([N+](=O)[O-])cc4C)c([N+](=O)[O-])c3)nc2c1`, the growth was 101%.
On to `CC(C)n1c(/C=C/[C@@H](O)C[C@@H](O)CC(=O)O)c(-c2ccc(F)cc2)c2ccccc21`, for which the growth was 43.7%.

Another experiment concerns HOP-62 NSCLC. The description is as above. Particulars: 10 µM unless noted.
For `c1ccc2[nH]c(-c3ccc(Nc4nc(N5CCCC5)nc5[nH]ncc45)cc3)nc2c1`, the growth is -36.6% (active).
On to `COc1cc2c(cc1-c1c(C)noc1C)ncc1nc(C3CCOCC3)n([C@H](C)COC(F)F)c12`, for which the growth was 35.2%.
Same read-out and setting: the result for `c1csc(C2=NN3C(C2)c2ccccc2OC3c2ccncc2)c1` (stereo unspecified) reads 106%; that for `O=C(/C=C/C=C/c1ccc2c(c1)OCO2)N/N=C\c1ccc(O)cc1O`, 27.1%.
Same read-out and setting: to `Fc1ccc2[nH]cc(SSc3c[nH]c4ccc(F)cc34)c2c1` belongs 31.7%.
With `Cc1cc(C)nc(SC2=C(Nc3cc(Cl)ccc3O)C(=O)N(Cc3ccccc3)C2=O)n1`, the growth is 102% [30 µM].
For the molecule `CC(C)(C)N1CCC1CN` (stereo unspecified), the growth was 108%.
Same read-out and setting: to `COc1cc(-c2nc3ccccc3[nH]2)ccc1OCC(=O)N=Nc1c(O)[nH]c2ccc(Cl)cc12` belongs -61.5% (active).
On the same count and under the same terms, to `CSc1nc(-c2cccc(NC(=O)CCl)c2)c(C#N)c(=O)n1C` belongs 98.7%.
In the case of `Cc1nc2ccccc2n1C(=O)C[C@@H]1NC(=S)NC1=O`, the growth was 93.2%.
Still for that read-out and setting: the result for `COc1ccc(/C=N/C2=C(C#N)C(c3ccc(N(C)C)cc3)c3ccc4ccccc4c3O2)cc1` (stereo unspecified) reads 57.4%; that for `COc1cccc(NC(=O)c2sc3nc(C)c(C(C)=O)cc3c2N)c1`, 44.7%; that for `O=C1CC[C@H](c2ccc(O)c3c2C(=O)[C@@H]2O[C@@H]2C3=O)c2cccc(O)c21`, 79%.
With `C=C(C)C1CC(O)C2(C)CCCC3C2C1CC(C)C3(C)CC/C(C)=C/C(O)C1CCC(=O)c2c(OC)cc(OC)cc21` (stereo unspecified), the growth is 46.7%.
Still for that read-out and setting: to `Clc1ccc2c(NCCCNc3nc(-n4ccnc4)nc4ccccc34)ccnc2c1` belongs 83%; to `c1ccc(CCNc2ncnc3[nH]ncc23)cc1`, 89.7%.
Still for that read-out and setting: to `CC[C@]1(O)C[C@@H]2CN(CCc3c([nH]c4ccccc34)[C@@](C(=O)OC)(c3cc4c(cc3OC)N(C)[C@H]3[C@@](O)(C(N)=O)[C@H](O)[C@]5(CC)[C@@H]6C[C@@H]6CN6CC[C@]43[C@@H]65)C2)C1` belongs 24.1%; to `Cc1ccc(-c2onc3c(=O)[nH]nc(-c4ccccc4)c23)cc1`, 26.5%; to `Cc1cc(N2CCCCC2)nc(NC2CCCC(Nc3ccnc4cc(Cl)ccc34)C2)n1` (stereo unspecified), -86.5% (active).
For the molecule `COc1cc2nc(N3CCCC3)nc(NCCc3ccccc3)c2cc1OC`, the growth was 68.5%.
As to `O=C(COc1ccc(/C=C2\CSc3ccccc3C2=O)cc1)Nc1nccs1`, the growth is 94.5%.
Same read-out and setting: the result for `Oc1cccc(-c2nc(N3CCOCC3)c3c4c(sc3n2)CCCC4)c1` reads 62%; that for `COc1ccc(/C=C2\Oc3cc(OCCCCN4CCCC4)ccc3C2=O)cc1`, 91.7%; that for `Brc1ccc(-c2csc(Nc3ccccn3)n2)cc1`, 85.4%.
The same measure, in the same setting: to `Cc1ccc2c(C(C[N+](=O)[O-])c3ccccc3)c(-c3ccccc3)[nH]c2c1` (stereo unspecified) belongs 20.2% [9.5 µM]; to `Nc1ccc(-c2cc3c(Nc4ccc(Oc5cccc(C(F)(F)F)c5)c(Cl)c4)ncnc3s2)cc1`, 90.2%.
Still for that read-out and setting: the result for `COc1ccc(C(=S)N2CCN(c3cccc(Cl)c3)CC2)cc1` reads 98.5%; that for `O=C(CCCCC(=O)N/N=C\c1ccccc1O)N/N=C\c1ccccc1O`, 39.1%.
Regarding `CN1C(=O)C2(SCC(C(=O)NCc3ccccc3)N2C(=O)C2CCCCC2)c2ccccc21` (stereo unspecified), the growth was 98.2%.
On the same count and under the same terms, to `O=C(C(=O)c1ccc2c(c1)OCO2)c1ccc2c(c1)OCO2` belongs 101%; to `C=C1C(=O)O[C@H]2[C@H]1CC/C(COC(=O)NCc1ccc(OC)c(OC)c1)=C\CC[C@@]1(C)O[C@@H]21`, 87.8%.
Still for that read-out and setting: the result for `CCNc1ncnc2c1cnn2C1CCCO1` (stereo unspecified) reads 99.4%; that for `COc1ccc2c(c1)c(-c1nonc1-c1cn(C)c3ccccc13)cn2C`, 33.1%.
The same measure, in the same setting: the result for `Nc1ccc(S(=O)(=O)O)c2ccc(N=Nc3ccc(N=Nc4ccc(S(=O)(=O)O)cc4)c4ccccc34)c(O)c12` reads 112%; that for `CCOc1ccc(C(C)=O)cc1NC(=O)c1cccc(-c2nnn(CC)n2)c1`, 36.8%.
For the molecule `O=C1CSC(=S)N1CCc1ccc(O)cc1`, the growth was 85.2%.
For `COC(=O)c1ccc2oc(NC(=O)c3ccc(Nc4ccc([N+](=O)[O-])cc4C)c([N+](=O)[O-])c3)nc2c1`, the growth is 107%.
Still for that read-out and setting: to `CC(C)n1c(/C=C/[C@@H](O)C[C@@H](O)CC(=O)O)c(-c2ccc(F)cc2)c2ccccc21` belongs 73.4%.
